Among the data in PubChem BioAssay AID1851 (National Center for Advancing Translational Sciences (NCATS), 2009) are activity, negative = inhibition and AC50 values, retold here.

In all, about 16,000 compounds went through this assay and about 5,700 (36%) were called active. Not shown: some 24% with an inconclusive outcome. Calls follow the shape of the dose curve; as a rule, active = well fitted curve in the direction sought with a large enough effect; inconclusive = small, poorly fitted or top-dose-only effect, or effect the other way; inactive = no such curve, though single readings can be large or run the other way. This is one part of the list.
% is scaled to controls: 0 for no effect and ±100 for the full control effect.

In the test the target is Cytochrome P450 1A2 (Homo sapiens) (UniProt P05177). The experiment in a line: Cytochrome panel assay with activity outcomes. The conditions noted are these: recombinant CYP, pro-luciferin dealkylation, luminescence, p450-cyp1a2; series mostly up to 57.1 µM.
Chain of Cytochrome P450 1A2 (Homo sapiens) (P05177 whole entry, looked up): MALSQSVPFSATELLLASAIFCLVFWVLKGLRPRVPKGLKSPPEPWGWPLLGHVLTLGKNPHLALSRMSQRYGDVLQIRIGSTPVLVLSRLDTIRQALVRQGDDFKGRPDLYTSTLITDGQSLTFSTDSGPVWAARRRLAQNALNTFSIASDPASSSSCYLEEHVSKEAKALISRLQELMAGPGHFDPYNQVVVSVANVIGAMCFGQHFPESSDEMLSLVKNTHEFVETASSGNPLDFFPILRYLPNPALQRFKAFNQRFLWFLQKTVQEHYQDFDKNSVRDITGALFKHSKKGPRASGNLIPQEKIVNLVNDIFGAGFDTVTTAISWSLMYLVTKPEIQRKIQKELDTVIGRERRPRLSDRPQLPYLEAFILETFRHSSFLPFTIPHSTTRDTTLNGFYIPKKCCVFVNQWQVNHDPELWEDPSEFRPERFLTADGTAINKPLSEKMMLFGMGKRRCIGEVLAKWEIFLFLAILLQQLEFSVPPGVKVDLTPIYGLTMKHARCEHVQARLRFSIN
`C[C@@H]1/C=C\CC(=O)OC[C@H]2O[C@@H](C=C[C@@H]2O)[C@H](C)/C=C\CC(=O)OC1`: the activity, negative = inhibition is -3.64% [at 11.4 µM] (inactive).
Consider `CN(C)CC[C@H](c1ccc(Cl)cc1)c1ccccn1`, for which the AC50 (usually the concentration at which the activity in the assay is half-maximal) was “inactive”.
Same read-out and setting: then `CCS(=O)(=O)N1CCC(C(=O)NCCN2CCN(Cc3ccccc3)CC2)CC1`, with “inactive”; and `CS(=O)(=O)Nc1cccc(-c2nccc(-n3ccnc3)n2)c1`, with 0.2 µM (active); and `COc1ccc(-c2cc(C(=O)Nc3cc(OC)c(OC)c(OC)c3)no2)cc1OC`, with “inactive”.
As for `CN1CCN(c2nc(-c3cccnc3)nc3ccccc23)CC1`, the AC50 was 3.16 µM (active).
On the same count and under the same terms, then `CCOC(=O)N/N=C\c1ccc([N+](=O)[O-])o1`, with 12.6 µM (active).
The same measure, in the same setting: under `N#CN(CC(N)=O)c1nc(N2CCCCC2)nc(N2CCCCC2)n1` stands 2 µM (active); under `CN(C)CC/C=C1\c2ccccc2COc2ccccc21`, 15.8 µM (active); under `CCNC(=S)NNC(=O)c1cc(C2CC2)nc2ccccc12`, 8.91 µM (active).
On the same count and under the same terms, then `COc1ccccc1-c1nc(N2CCOCC2)c2ccccc2n1`, with 0.501 µM (active).
With `COC(=O)[C@H](C)NC(=O)C/C=C\[C@@H](C)[C@H]1C=C[C@H](O)[C@@H](CO)O1`, the activity, negative = inhibition was -5.17% [at 11.4 µM] (inactive).
Turning to `Cc1noc(C)c1-c1cncnc1N(C)Cc1ccco1`, the AC50 result was “inactive”.
Still for that read-out and setting: then `Cc1noc(C)c1-c1nccc(NCc2cccs2)n1`, with 0.501 µM (active).
For the molecule `Cc1cc2c(nc1C)CCCCN2C[C@H](C)O/N=C\[C@@H](C)[C@H](OCc1ccccc1)C(C)C`, the activity, negative = inhibition is -17.4% [at 11.4 µM] (inactive).
On to `NC(=O)C1CCN(C(=O)OCc2ccccc2)CC1`, for which the AC50 result is “inactive”.
Same read-out and setting: then `N#CC(=C1CCCC1)c1nc(-c2ccccc2)cs1`, with 0.631 µM (active); and `CCN(c1nc(N)c(C(=O)N=C(N)N)nc1Cl)C(C)C`, with 2 µM (active).
On the same count and under the same terms, under `CC(C)(C)NC(=O)NC(=O)CSc1nnc2ccccn12` stands “inactive”.
On the same count and under the same terms, then `NC(N)=NC(N)=Nc1cccc(Cl)c1`, with “inactive”; and `CC(C)c1nnc(NC(=O)CCC(=O)N2CCN(c3ccccn3)CC2)s1`, with “inactive”; and `CS(=O)(=O)N1CCC2(CC1)CN(C(=O)Nc1ccccc1)C2`, with “inactive”.
Turning to `COc1ncc2nc(-c3ccc(F)cc3)c(=O)n(C)c2n1`, the AC50 was 0.501 µM (active).
On the same count and under the same terms, then `CCNC(=O)NC1(C(=O)Nc2ccc3c(c2)OCCO3)CCCCC1`, with “inactive”; and `COc1cc2nc(SCc3ccc(Cl)cc3Cl)n(Cc3cccs3)c(=N)c2cc1OC`, with 5.01 µM (active); and `NC[C@@H]1O[C@H](C23CC4CC(CC(C4)C2)C3)Cc2c1ccc(O)c2O`, with “inactive”.
On the same count and under the same terms, then `CCOc1cc(CNCCCN2CCOCC2)cc(Br)c1OCC(=O)Nc1cccc(C(F)(F)F)c1`, with “inactive”; and `Cc1nc([N+](=O)[O-])c(N2CCN(C)CC2)n1Cc1ccccc1`, with “inactive”.
In the case of `CC1CCC(O)([C@](C)(C(=O)O)c2ccccc2)CC1` (stereo not given in full), the activity, negative = inhibition was -4.6% [at 11.4 µM] (inactive).
Take `C/C(=N/O)c1ccc2cc(Br)c3ccccc3c2c1`: the activity, negative = inhibition is -13.6% [at 2.29 µM] (inactive).
Turning to `COc1ccccc1CNc1ccnc(-c2c(C)noc2C)n1`, the AC50 was 0.398 µM (active).
For the molecule `O=C(NNS(=O)(=O)c1ccc(Cl)cc1)c1cnn(-c2ccccc2)c1-n1cccc1`, the AC50 was 17.8 µM (active).
Same read-out and setting: then `CC(=O)N1CC2(CC2)CC1c1ccccc1` (stereo not given), with “inactive”; and `COc1ncc2ncc(=O)n(C)c2n1`, with 12.6 µM (active); and `CCN1CCc2c(sc(NC(=O)c3ccc(S(=O)(=O)N4CCOCC4)cc3)c2C(=O)OC)C1`, with “inactive”.
Still for that read-out and setting: then `Cc1nn(C)cc1C(C(=O)NC1CCCCC1)N(C(=O)Cc1cccs1)c1ccc(C(C)C)cc1` (stereo not given), with “inactive”.
Consider `CCn1c(CC(=O)Nc2ccc(C)cc2)nnc1SCC(=O)NCCc1ccccc1`, for which the AC50 result is “inactive”.
In the case of `CCN1CCN(C(=O)C2c3cc(OC)c(OC)cc3C(=O)N3CCc4ccccc4C23)CC1` (stereo not given), the AC50 entry is “inactive”.
The same measure, in the same setting: under `Cn1c(=O)c(-c2ccccc2)nc2cnc(N3CCNCC3)nc21` stands 12.6 µM (active); under `CCn1c(SCc2ccc(C#N)cc2)nnc1-c1ccc(S(=O)(=O)N2CCCCC2)cc1`, “inactive”.
Turning to `O=C(Nc1ccc(Cl)cc1)OCCn1nnnc1C(c1ccccc1Cl)N1CCOCC1` (stereo not given), the AC50 was 15.8 µM (active).
Same read-out and setting: under `Cc1ccc(S(=O)(=O)N(C)CC(=O)O/N=C(\N)c2ccccn2)cc1` stands “inactive”; under `CC(=O)OCC1=C(C(=O)O)N2C(=O)[C@@H](NC(=O)CSc3ccncc3)[C@@H]2SC1`, “inactive”; under `OCCNCCCOc1cccc(Cl)c1Cl`, 0.2 µM (active).
Still for that read-out and setting: under `CCN1CCC[C@H]1CNC(=O)c1cc(S(N)(=O)=O)ccc1OC` stands “inactive”.
Same read-out and setting: under `O=C(Cc1ccc2c(c1)CCCC2)Nc1ccccc1Br` stands 11.2 µM (active); under `COc1cccc(N=Cc2c[nH][nH]c2=O)c1`, 1 µM (active); under `Cc1ccc(C(=O)N2CCN(c3cc(=O)[nH]nc3-c3ccccc3)CC2)cc1`, “inactive”.
Turning to `CN(C)Cc1ccccc1-c1nc(N(C)Cc2ccco2)c2ccccc2n1`, the AC50 was 0.794 µM (active).
The same measure, in the same setting: under `O=C(c1cc(-c2ccncc2)nc2ccccc12)N1CCN(c2ccc(N3CCOCC3)nn2)CC1` stands “inactive”.
Take `NC[C@H]1O[C@H](n2cnc3c(N)ncnc32)C[C@@H]1O`: the activity, negative = inhibition is -9.51% [at 11.4 µM] (inactive).
`CC(=O)OC[C@@H]1O[C@H](C/C=N\O[C@@H](C)CN2CCCCc3nc(C)c(C)cc32)C=C[C@@H]1OC(C)=O`: the activity, negative = inhibition is -2.17% [at 11.4 µM] (inactive).
Consider `O=C(O)C1=CCCNC1`, for which the AC50 result was “inactive”.
Same read-out and setting: then `Cn1c(=O)c(-c2ccc(F)cc2)nc2cnc(N3CCOCC3)nc21`, with 2.51 µM (active); and `CNc1cc(CS(=O)c2ccccc2)nc(-c2ccccc2)n1` (stereo not given), with 14.1 µM (active).
As for `Cc1ccc(S(=O)(=O)/N=C2/NC(=O)/C(=C/c3cccnc3)S2)cc1`, the AC50 entry is “inactive”.
Take `C[C@@H]1CN(CCCn2c3ccccc3c3ccccc32)C[C@H](C)N1`: the AC50 was 0.794 µM (active).
In the case of `O=C(Nc1cc(Sc2ccccn2)cc([N+](=O)[O-])c1)c1ccc([N+](=O)[O-])cc1`, the AC50 is 3.16 µM (active).
In the case of `CC(C)(CN)CN`, the activity, negative = inhibition was 2.94% [at 11.4 µM] (inactive).
In the case of `C[C@]12C=CC(=O)C=C1CC[C@@H]1[C@H]3C[C@@H](O)[C@](O)(C(=O)CO)[C@@]3(C)C[C@H](O)[C@]12F`, the activity, negative = inhibition was -1.86% [at 25.6 µM] (inactive).
Regarding `N#Cc1c(-c2ccccc2)cc(-c2ccccc2)nc1SCc1nnc(-c2ccccc2)o1`, the AC50 entry is “inactive”.
Turning to `O=C(C1CCN(S(=O)(=O)N2CCOCC2)CC1)N1CCN(c2ccccc2)CC1`, the AC50 result was “inactive”.
Same read-out and setting: under `c1csc(CNCCCN2CCOCC2)c1` stands “inactive”; under `COC(=O)c1cc(-c2ccccc2)sc1NC(=O)CN1C(=O)c2ccccc2C1=O`, 0.708 µM (active).
Regarding `C=CCCCCCCCCC(=O)Nc1c[nH]c(=O)[nH]c1=O`, the AC50 entry was “inactive”.
On to `O=C1CCCC2=C1C(c1ccc(OS(=O)(=O)c3ccc(Cl)cc3)cc1)C1=C(CCCC1=O)O2`, for which the AC50 result is “inactive”.
Same read-out and setting: then `Cc1cccc(/C=N\Nc2cn[nH]c(=O)c2Cl)c1`, with 5.01 µM (active); and `O=C(CNc1cccc(Cl)c1)c1ccc(Cl)cc1`, with 3.16 µM (active).
Same read-out and setting: under `Cc1cnc(CNc2ncnc3ccc(-c4ccc5c(c4)OCO5)cc23)cn1` stands 0.398 µM (active); under `C[C@@]12CCC(=O)C=C1CC[C@@H]1[C@@H]2[C@H](O)C[C@]2(C)[C@@H]1CC[C@]2(O)C(=O)CO`, “inactive”; under `Cc1ccc2nc(-c3cccnc3)oc2c1`, 5.01 µM (active).
Same read-out and setting: under `CS(=O)(=O)Nc1cccc(-c2cncnc2Nc2ccc(F)cc2)c1` stands 5.01 µM (active).
On to `CCC(C(=O)N1CCOCC1)n1c(C(=O)OC)cc2occc21` (stereo not given), for which the AC50 entry was “inactive”.
The same measure, in the same setting: then `Cc1ccc(N=Nc2c(=O)[nH]n3c(C)cc(C)nc23)cc1`, with 12.6 µM (active).
The same measure, in the same setting: then `CCOC(=O)c1sc(NS(=O)(=O)c2ccccc2)nc1C`, with “inactive”; and `O=C(NNC(=S)NCc1ccco1)c1ccc(Cl)s1`, with 22.4 µM (active).
The same measure, in the same setting: under `CCN(CC)C(=O)CSc1nnc(CNc2ccc(F)cc2)o1` stands “inactive”.
`O=C(OCC(=O)c1cccs1)c1cccc(C(=O)OCC(=O)c2cccs2)n1`: the AC50 was 15.8 µM (active).
Still for that read-out and setting: then `O=C(NNC(=O)C1CCCCC1)c1cnccn1`, with “inactive”.
For the molecule `C#CCCCO/N=C1/[C@H]2O[C@@H]2[C@@H](O)[C@H]2[C@H]1CCn1c(=O)n(C)c(=O)n12`, the activity, negative = inhibition is -0.0514% [at 11.4 µM] (inactive).
Turning to `CCCc1cc(=O)oc2cc(OCc3nn[nH]n3)ccc12`, the AC50 was 12.6 µM (active).
Consider `CSc1nc(Oc2ccc(=O)[nH]n2)nc(N(C)C)n1`, for which the AC50 result is “inactive”.
As to `CCOC(=O)CSc1nnc(CSc2nc3sc4c(c3c(=O)[nH]2)CCCC4)n1-c1ccccc1`, the AC50 is 14.1 µM (active).
Still for that read-out and setting: then `COCCCNC(=O)CCC(=O)Nc1ccc2nc(N3CCOCC3)cc(C)c2c1`, with “inactive”.
Consider `Cn1c(=O)c(-c2ccc(Cl)cc2)nc2cnc(N3CCOCC3)nc21`, for which the AC50 is 2.51 µM (active).
Take `CC(=O)OC[C@H]1O[C@@H](O/N=C(\C)CCN2CCCCc3nc(C)c(C)cc32)[C@H](OC(C)=O)[C@@H](OC(C)=O)[C@H]1OC(C)=O`: the activity, negative = inhibition is -3.61% [at 11.4 µM] (inactive).
On the same count and under the same terms, under `CCC(=O)Nc1ncnc2ncn(C(=O)CC)c12` stands -5.19% [at 11.4 µM] (inactive).
With `O=C1O[C@H](CN2CCOCC2)CN1/N=C\c1ccc([N+](=O)[O-])o1`, the activity, negative = inhibition was -16.3% [at 25.6 µM] (inactive).
`CCOc1ccc(CNC(=O)C2CCC(=O)N2C2CCCC2)cc1OC` (stereo not given): the AC50 result was “inactive”.
Consider `O=[N+]([O-])c1cccnc1N1CCCCC1`, for which the AC50 was 5.01 µM (active).
The same measure, in the same setting: under `Cc1ccc(/C=C/C(=O)c2nc3ccccc3[nH]2)cc1` stands 1.78 µM (active).
The same measure, in the same setting: under `CS(=O)(=O)c1ccc(Cn2c3c(c4cc(F)cc(F)c42)CCC[C@H]3CC(=O)O)cc1` stands “inactive”.
Still for that read-out and setting: under `CCOC(=O)C1=C(C)C(c2ccccc2OC)NC(=S)N1` (stereo not given) stands “inactive”; under `Cc1c(-n2cc(C(=O)c3cc(Cl)ccc3O)cc(C#N)c2=O)c(=O)n(-c2ccccc2)n1C`, “inactive”; under `O=S(=O)(/N=C(\Sc1ccccc1)c1ccccc1)c1ccc(Cl)cc1`, 8.91 µM (active).
